Records with an inconclusive call do not appear. Values without a mark were called inactive. Calls of active or inactive are those of the source. Calls follow the shape of the dose curve; as a rule, active = well fitted cell-killing curve with a large enough effect; inconclusive = small, poorly fitted or top-dose-only effect, or effect the other way; inactive = no such curve, though single readings can be large or run the other way.
What was measured:
[1] = Viability qHTS for spleen associated tyrosine kinase inhibitor (SYKi) naive MV4-11 cells (AID 1963823); details: MV4-11 AML viability, CellTiter-Glo luminescence, 72 h; series mostly up to 45 µM; also: nearly all actives have a fitted effect of over 40% in size
Procedure, shortened: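 SYK inhibitor-naive MV4-11 cells, 500 per well, exposed to compounds for 72 hr at 37 C, 5% CO2. Viability read as CellTiter-Glo luminescence after 10 min at room temperature.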

[2] = Viability qHTS for spleen associated tyrosine kinase inhibitor (SYKi) drug resistant MV4-11 cells (AID 1963824); details: SYKi-resistant MV4-11 viability, CellTiter-Glo, 72 h; series mostly up to 45 µM; also: nearly all actives have a fitted effect of over 35% in size
Procedure, shortened: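 CellTiter-Glo luminescence, read 10 min after reagent addition, reports viability after a 72 hr compound exposure. Cells are an MV4-11 line made resistant to SYK inhibition, seeded at 500 per well onto compound-containing plates.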
Potency is read from the fitted curve at half-maximal effect.

SMILES	viability (% of control) [1]	viability, % of control [2]	Potency [1]	Potency [2]
CO[C@H]1C=C2C(CC[C@H](O[C@@H]3O[C@H](CO)[C@@H](O)[C@@H](O)[C@H]3O)C2(C)C)[C@]2(C)CC[C@]3(C)C([C@H](C)C(O)C(C=C(C)C)O[C@@H]4O[C@H](CO)[C@@H](O)[C@@H](O)[C@H]4O)CC[C@@]3(C)C12 (stereo partly specified)	86.9% [at 9.25 µM]	90.7% [at 9.25 µM]		
CC(C)(C)c1ccc(NC(=O)N2CCN(c3ncccc3Cl)CC2)cc1			3.66 µM (active)	4.11 µM (active)
C[C@@H]1O[C@@H](O[C@@H]2[C@@H](O)[C@H](O[C@@H]3[C@@H](O)[C@@H](O)[C@H](O[C@H]4[C@H](OC(=O)[C@]56CCC(C)(C)C[C@H]5C5=CCC7[C@@]8(C)C[C@H](O)[C@H](O[C@@H]9O[C@H](C(=O)O)[C@@H](O)[C@H](O)[C@H]9O)[C@@](C)(CO)C8[C@H](O)C[C@@]7(C)[C@]5(C)C[C@H]6O)O[C@@H](CO)[C@@H]4O)O[C@H]3C)OC[C@H]2O)[C@H](O)[C@H](O)[C@H]1O (stereo partly specified)	90.8% [at 9.25 µM]	95.2% [at 9.25 µM]		
O=C(/C=C/c1ccc(O)cc1)OCC1OC(O)C(OC2OC(CO)C(O)C(O)C2O)C(O)C1O (stereo unspecified)			inactive	inactive
COc1cc(-c2ccc(O)cc2)c(OC)c(O)c1C1=CC(=O)OC1CC(=O)O (stereo unspecified)			inactive	inactive
C=CC(=O)Nc1cc(-n2c(=O)ccc3cnc4ccc(-c5ccc(NS(C)(=O)=O)cc5)cc4c32)ccc1C			1.16 µM (active)	1.3 µM (active)
CCC(C)(OC(C)=O)C(=O)O[C@H]1[C@H](OC(C)=O)[C@]2(CO)[C@H](O)[C@H](O)[C@]3(C)C(=CCC4[C@@]5(C)CC[C@H](O[C@@H]6O[C@H](C(=O)O)[C@@H](O)[C@H](O[C@@H]7OC[C@H](O)[C@H](O[C@@H]8OC[C@H](O)[C@H](O)[C@H]8O)[C@H]7O)[C@H]6O[C@@H]6O[C@H](CO)[C@@H](O)[C@H](O)[C@H]6O)C(C)(C)C5CC[C@]43C)[C@@H]2CC1(C)C (stereo partly specified)			2.75 µM (active)	2.45 µM (active)
COc1c(Nc2ncc(Cl)c(N[C@H]3[C@@H](C(N)=O)[C@@H]4C=C[C@H]3C4)n2)ccc2c1CC[C@@H](N1CCOCC1)CC2			0.231 µM (active)	0.291 µM (active)
CC(=O)NC(Cc1ccccc1)C(=O)NC(C(=O)O)C(C)C (stereo unspecified)			inactive	inactive
CC1(C)CC[C@]2(C(=O)O[C@@H]3O[C@H](CO)[C@@H](O)[C@H](O)[C@H]3O)CC[C@]3(C)C(=CCC4[C@@]5(C)C[C@@H](O)[C@H](O)C(C)(C)C5[C@H](O)C[C@]43C)[C@@H]2[C@@H]1O (stereo partly specified)			inactive	inactive
Cc1cn2c(n1)Cc1ccc(Cl)cc1C(c1ccc(N)cc1)=N2			14.6 µM (active)	18.4 µM (active)
CC1=CC2=C(C)C(=O)C(C)(O)C(O)C2CO1 (stereo unspecified)			inactive	inactive
CC1=CC(=O)C(C(C)C)=C/C1=N/OC(=O)c1ccccc1C			5.17 µM (active)	4.61 µM (active)
CCNC(=O)Nc1ccc(-c2nc3c(c(N4CCOC[C@H]4C)n2)CCN(C2COC2)C3)cc1			0.461 µM (active)	0.82 µM (active)
CC(C)(O)C(O)C(=O)OCc1ccc(O[C@@H]2O[C@H](CO)[C@@H](O)[C@H](O)[C@H]2O)cc1 (stereo partly specified)			inactive	inactive
COC(=O)C1=CO[C@@H](O[C@@H]2O[C@H](CO)[C@@H](O)[C@H](O)[C@H]2O)C2C1CC(O)C2C (stereo partly specified)			inactive	inactive
O=C(c1ccc(F)c(F)c1Nc1ccc(I)cc1F)N1CC(O)(C2CCCCN2)C1 (stereo unspecified)			0.184 µM (active)	0.326 µM (active)
CCCC(Nc1nc(-c2ccc(NC(=O)NCC)c(OC)c2)ncc1C)c1cccnc1 (stereo unspecified)			0.058 µM (active)	0.13 µM (active)
C/C=C1/CC2C(=O)Nc3cc(O)c(OC)cc3C(=O)N2C1 (stereo unspecified)			16.1 µM (active)	14.3 µM (active)
CC1=CC2/C=C(\C)CCC(O)C/C=C/C(=O)OC23C(=O)NC(CC(C)C)C3C1C (stereo unspecified)			8.93 µM (active)	10 µM (active)
CC(=O)OC1C[C@]2(C)C(O)CC(C)=C[C@H](OC(=O)c3ccc(O)cc3)C2[C@]1(O)C(C)C (stereo partly specified)			inactive	6.32 µM (active)
c1cc(CN2CCCCC2)cc(OCCCNc2nc3ccccc3s2)c1			15 µM (active)	21.1 µM (active)
C=C1OC2CC(C(=O)O)C=CC2NC1=O (stereo unspecified)			inactive	2.91 µM (active)

Reference: PubChem BioAssay (NCATS)
